Experimental findings from PubChem BioAssay (NCATS) are described below.

Unmarked numbers belong to inactive results. Results filed as inconclusive are left out. Active and inactive are the calls of the source. Unless noted, calls come from the whole dose curve; as a rule, active = well fitted curve in either direction with a large enough effect (not every such curve was filed as active); inconclusive = small, poorly fitted or top-dose-only effect, or another doubt; inactive = flat fitted curve, though single readings scatter.

Assay [1] in a line: AP1 Signaling Pathway (AID 357).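 Note: ME-180 reporter cells stimulated with EGF at its EC50 level; % is set by controls: 0 for no effect and ±100 for the full control effect.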 The following applies: ME-180 AP-1-bla reporter, EGF-induced, beta-lactamase ratio, 5 h; at 17.2 µM (top of the series) unless noted. Summed up:
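In this screen, ME-180 cells in Opti-MEM with 0.5% dialyzed FBS received EC50 EGF and compound titrations for 5 h. AP-1 reporter beta-lactamase was detected via CCF4 ratio, giving AC50 for positive and negative modulators.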

In assay [2] the target is Cytochrome P450 1A2 (Homo sapiens) (UniProt P05177). Description: p450-cyp1a2 (AID 410; calls by dose curve; note: potency is the fitted concentration of half-maximal effect). The method in brief:
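20nM CYP1A2, 100uM Luciferin-ME (=Km), 100mM KPO4; cpd 10 min RT; +NADPH regen, 60 min RT; stop/detect 20 min; luminescence. Normalized to furafylline 57 uM = full inhibition.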

The nature of assay [3]: Stat Signaling Pathway (AID 446).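 Note: ME-180 cervical cancer cells given 40 pM IL-6 alongside compound; SIE-controlled beta-lactamase reporter measured as 460/530 nm FRET emission ratio; % is set by controls: 0 for no effect and ±100 for the full control effect.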 The following applies: ME-180 SIE beta-lactamase reporter, IL-6 stimulated, 5 h; at 17.2 µM (top of the series) unless noted. Summed up:
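FRET read-out (405 nm excitation, 460/530 nm emission) of a beta-lactamase reporter under a STAT-inducible element in ME-180 cervical carcinoma cells. Cells with compound receive 40 pM IL-6 for 5 h. Values are normalised to AC90 stimulation and AC90 JAK-inhibitor controls.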

For assay [4], the target named is Glucocorticoid receptor (Homo sapiens) (UniProt P04150). Description: GR-GFP Redistribution (AID 450;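 active = compounds whose dose series gives a full or clear partial fitted curve of increased nuclear translocation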; note: potency is the fitted concentration of half-maximal effect).
The target is the same in assay [5]. In words: GR-EFC Redistribution (AID 451; calls by dose curve; note: potency is the fitted concentration of half-maximal effect). The following applies: CHO-K1 GR-EFC translocation, beta-gal luminescence, 2 h. Summed up: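 Translocation of GR-ED fusion to nuclear EA restores b-gal, read by luminescence after 1 h room-temperature detection. Engineered CHO-K1 biosensor cells, 1,000/well, exposed 2 h at 37 C to titrations up to 46 uM final.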
In assay [6] the target is Mitogen-activated protein kinase 10 (Mus musculus) (UniProt Q61831). Description: JNK3 AlphaScreen Assay (AID 530).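 Note: kinase came from lysate of stimulated human HepG2 cells; signal reports phosphorylation of biotinylated GST-cJun 1-79 at Ser73 with 10 µM ATP; % is set by controls: 0 for no effect and ±100 for the full control effect.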 Summed up: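 Kinase buffer: 20 mM Tris-HCl pH 7.6, 10 mM MgCl2, 1 mM DTT, 0.1 mM Na3VO4, 0.01% Tween-20; ATP 10 uM. Substrate biotin-GST-cJun(1-79), enzyme from activated HepG2 lysates. Detection by Ser73 phospho-antibody AlphaScreen.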
Assay [7] has as its target 3',5'-cyclic-AMP phosphodiesterase 4B (Homo sapiens) (UniProt Q07343). Description: qHTS Assay for Inhibitors of PDE-IV (AID 607; active = well fitted activation curve with a large enough effect in the main read-out, with a control signal flat, not every such curve was filed as active; note: % of control where 0% means no effect). The method in brief: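 Cell-based read-out of cAMP via a modified cyclic nucleotide-gated channel and membrane potential dye (535/590 nm) in HEK293 cells expressing PDE4 endogenously. Compounds tested up to 22.9 uM final; 100 uM RO 20-1724 reference.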
Background: In qHTS, concentration-response curves come from the screen itself.

The target of assay [8] is Cytochrome P450 2C19 (Homo sapiens) (UniProt P33261). Description: qHTS Assay for Inhibitors and Substrates of Cytochrome P450 2C19 (AID 899; active = well fitted curve in the direction sought with a large enough effect; an effect the other way counts as inactive or inconclusive; note: potency is the fitted concentration of half-maximal effect; nearly all actives have a fitted effect of over 60% in size). Summed up:
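Reactions contain 5nM enzyme, 10uM Luciferin-H EGE (KM) and 50mM KPO4; compound preincubates 10 min at 37C, NADPH regeneration starts turnover for 60 min. Luminescence after detection reagent gives activity.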

Assay [9] in a line: NFAT Signaling Pathway (AID 444).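 Note: carbachol stimulus at about its EC50 of 1 µM final; % is set by controls: 0 for no effect and ±100 for the full control effect.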 The note with it: Jurkat NFAT-bla M1, carbachol, beta-lactamase ratio, 5 h; at 17.2 µM (top of the series) unless noted. Summed up: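 Read-out: CCF4 FRET ratio (460 nm/530 nm) after 1 h RT dye loading, used for %activity and AC50 from titration series. Cells: Jurkat NFAT-β-lactamase/M1 line, treated with compound plus 1 uM carbachol for 5 h, 37 °C.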

Assay [10] has as its target Guanine nucleotide-binding protein G(i) subunit alpha-1 (Homo sapiens) (UniProt P63096). Description: qHTS Assay for Inhibitors of RGS12 GoLoco Motif Activity (Green Fluorophore) (AID 879; active = well fitted curve in the direction sought with a large enough effect; an effect the other way counts as inactive or inconclusive;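 note: 0% = labeled peptide with Gαi1 and full inhibition = labeled peptide alone without protein; negative values mean loss of peptide binding seen as reduced polarization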). Summed up: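 A drop in FITC polarization marked displacement of the FITC-tagged RGS12 GoLoco peptide (10 nM) from Gαi1 (50 nM). Compounds were incubated 10 min at room temperature in Tris pH 7.5 buffer containing 150 mM NaCl, 0.1 mM GDP and 0.05% NP40; unlabeled peptide titration served as control.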

Assay [11] in a line: qHTS Assay for Identification of Small Molecule Agonists for Thrombopoietin (TPO) Signaling Pathway (AID 917; active = well fitted curve in the direction sought with a large enough effect; an effect the other way counts as inactive or inconclusive; note: % is set by controls: 0 for no effect and ±100 for the full control effect). The method in brief: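 Stimulation at the TPO EC50 (26 pM final) was used to detect activators. Ba/F3 mouse cells bearing human TPO receptor and a luciferase reporter under the Glycoprotein IIb promoter were exposed to compounds for 24 hrs at 37 C.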
Assay [12] deals with Muscarinic acetylcholine receptor M1 (Rattus norvegicus) (UniProt P08482). In words: qHTS Assay for Antagonists of Acetylcholine Muscarinic M1 Receptor: Measurement of IP-One Response (AID 944; active = well fitted curve in the direction sought with a large enough effect; an effect the other way counts as inactive or inconclusive; note: nearly all actives have a fitted effect of over 75% in size). Summed up:
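Read-out: HTRF competition between d2-IP1 and Eu-cryptate anti-IP1 antibody, emission 620 and 665 nm. Stimulus was carbachol, EC80 (200 nM), for 30 min in M1-CHO cells (rat receptor), after 10 min compound pre-treatment.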

Assay [13] concerns the target Pyruvate kinase (Leishmania mexicana) (UniProt Q27686). Description: qHTS Validation Assay for Inhibitors of Leishmania Mexicana Pyruvate Kinase (AID 945; active = well fitted curve in the direction sought with a large enough effect; an effect the other way counts as inactive or inconclusive;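 note: 0% = DMSO only neutral control wells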). Summed up:
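Read-out: luminescence from PKLight stop/detection reagent, data normalized to DMSO. Reaction: 0.2 nM E451W LmPYK, 0.5 mM PEP, 0.1 mM ADP, pH 7.2, 1 h room temperature.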

In assay [14] the target is Pyruvate kinase PKM (Homo sapiens) (UniProt P14618). Description: qHTS Assay for Activators of Human Muscle Pyruvate Kinase (AID 954; active = well fitted curve in the direction sought with a large enough effect, not every such curve was filed as active;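 note: 0% = uninhibited enzyme and -100% = no enzyme or full thiadiazolimine inhibition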). The method in brief:
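ATP production by PKM2 detected via luciferase luminescence after 1 h room-temperature reaction (0.1 nM enzyme, PEP at Km 0.5 mM, ADP 0.1 mM, pH 7.2 imidazole buffer). Inhibition scaled to no-enzyme control; activation referenced to 0.3 nM enzyme wells.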

Assay [15] has as its target Alpha-galactosidase A (Homo sapiens) (UniProt P06280). In words: Counterscreen for Glucocerebrosidase Inhibitors: qHTS Assay for Human alpha-Galactosidase at pH 4.5 (AID 992; active = well fitted curve in the direction sought with a large enough effect; an effect the other way counts as inactive or inconclusive; note: 0% is about no effect). The method in brief:
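Fluorogenic 1536-well qHTS at pH 4.5 (citrate, Tween-20): 2 nM enzyme, 80 uM 4-MU-alpha-galactoside, 20 min room temperature, NaOH/glycine stop. Titration 0.7 nM to 77 uM, data normalized to no-enzyme and full-activity controls, Hill-fitted AC50.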

Assay [16] concerns the target alpha-glucosidase (Oryza sativa, rice) (UniProt Q653V4). In words: Counterscreen for Glucocerebrosidase Inhibitors: qHTS Assay for Rice alpha-Glucosidase at pH 5.0 (AID 997; active = well fitted curve in the direction sought with a large enough effect; an effect the other way counts as inactive or inconclusive;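 note: 0% = full activity with enzyme and -100% = basal without enzyme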). The method in brief: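 Endpoint fluorogenic assay at pH 5.0: compounds (0.7 nM to 77 uM) titrated against 4 nM rice enzyme and 400 uM 4-MU-alpha-glucoside for 20 min at room temperature; NaOH/glycine stop, read ex 365/em 440 nm, Hill-fitted AC50.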
On the technique in general: The purpose of a counterscreen is to sort out artefacts and off-target activity.

For assay [17], the target named is Cytochrome P450 3A4 (Homo sapiens) (UniProt P08684). In words: qHTS Assay for Activators of Cytochrome P450 3A4 (AID 885; active = well fitted curve in the direction sought with a large enough effect; an effect the other way counts as inactive or inconclusive; note: nearly all actives have a fitted effect of over 65% in size). The method in brief:
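Luminescent readout of luciferin formed from 25 uM Luciferin-PPXE (KM level) by 20 nM CYP3A4 in 200 mM KPO4, with 60 min NADPH-driven reaction at room temperature after 10 min compound exposure. Ketoconazole (57 uM) defined 100% inhibition.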

Assay [18] in a line: qHTS Assay for Identification of Small Molecule Agonists for Hypoxia Response Element Signaling Pathway (AID 914; active = well fitted activation curve with a large enough effect in the signal ratio, with a control signal flat, not every such curve was filed as active; the % refers to the signal ratio; note: % of control where 0% means no effect). The note with it: ME-180 (cervical carcinoma) HRE-bla reporter, beta-lactamase ratio, CoCl2, 17 h; activation: hits give high values. The method in brief:
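qHTS titration; ME-180 HRE-bla cells; EC50 CoCl2 co-treatment, 17 h at 37 degrees Celsius; CCF4 dye, ex 405nm, em 460nm and 530nm; %Activity from ratio; AC50.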

Chain of 3',5'-cyclic-AMP phosphodiesterase 4B (Homo sapiens) (Q07343 whole entry, looked up): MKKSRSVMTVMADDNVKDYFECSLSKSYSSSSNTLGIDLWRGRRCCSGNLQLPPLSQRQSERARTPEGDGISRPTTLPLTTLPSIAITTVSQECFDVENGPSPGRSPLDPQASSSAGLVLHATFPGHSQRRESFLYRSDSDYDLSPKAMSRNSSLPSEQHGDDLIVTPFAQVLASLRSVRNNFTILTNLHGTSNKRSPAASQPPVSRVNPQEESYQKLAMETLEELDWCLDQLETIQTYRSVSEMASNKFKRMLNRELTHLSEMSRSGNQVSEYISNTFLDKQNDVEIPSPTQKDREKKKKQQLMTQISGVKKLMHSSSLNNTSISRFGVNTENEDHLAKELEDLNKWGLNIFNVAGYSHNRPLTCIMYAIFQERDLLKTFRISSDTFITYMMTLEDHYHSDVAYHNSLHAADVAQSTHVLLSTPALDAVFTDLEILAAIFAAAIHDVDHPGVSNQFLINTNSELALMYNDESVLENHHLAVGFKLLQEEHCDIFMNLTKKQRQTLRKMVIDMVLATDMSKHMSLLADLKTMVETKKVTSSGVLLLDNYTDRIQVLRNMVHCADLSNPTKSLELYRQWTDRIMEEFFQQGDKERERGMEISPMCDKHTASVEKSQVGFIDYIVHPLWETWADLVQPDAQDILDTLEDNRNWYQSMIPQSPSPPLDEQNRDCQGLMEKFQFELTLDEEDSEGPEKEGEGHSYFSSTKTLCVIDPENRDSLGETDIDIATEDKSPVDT
Chain of Glucocorticoid receptor (Homo sapiens) (P04150 whole entry, looked up, the tested form may be a part): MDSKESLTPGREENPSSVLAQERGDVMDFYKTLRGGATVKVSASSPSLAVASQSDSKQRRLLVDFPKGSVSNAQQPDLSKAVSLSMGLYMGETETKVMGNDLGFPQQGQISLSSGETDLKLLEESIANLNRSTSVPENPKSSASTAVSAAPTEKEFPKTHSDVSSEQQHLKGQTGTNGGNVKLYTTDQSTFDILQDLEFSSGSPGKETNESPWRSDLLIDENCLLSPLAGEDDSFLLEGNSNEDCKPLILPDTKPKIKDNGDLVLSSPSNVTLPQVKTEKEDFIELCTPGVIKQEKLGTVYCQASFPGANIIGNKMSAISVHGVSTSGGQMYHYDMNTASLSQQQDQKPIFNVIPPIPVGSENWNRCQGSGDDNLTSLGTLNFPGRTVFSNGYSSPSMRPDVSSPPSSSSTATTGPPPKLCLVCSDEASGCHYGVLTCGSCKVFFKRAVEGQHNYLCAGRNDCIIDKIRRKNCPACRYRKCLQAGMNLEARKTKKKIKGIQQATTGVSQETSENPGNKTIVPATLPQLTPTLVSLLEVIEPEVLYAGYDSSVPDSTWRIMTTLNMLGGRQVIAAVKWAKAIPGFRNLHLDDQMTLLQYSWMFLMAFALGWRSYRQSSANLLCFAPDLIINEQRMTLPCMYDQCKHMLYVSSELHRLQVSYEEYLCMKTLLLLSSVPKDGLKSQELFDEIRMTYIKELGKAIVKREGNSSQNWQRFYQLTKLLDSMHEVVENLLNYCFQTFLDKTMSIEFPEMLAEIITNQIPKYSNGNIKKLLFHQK
Chain of Cytochrome P450 1A2 (Homo sapiens) (P05177 whole entry, looked up): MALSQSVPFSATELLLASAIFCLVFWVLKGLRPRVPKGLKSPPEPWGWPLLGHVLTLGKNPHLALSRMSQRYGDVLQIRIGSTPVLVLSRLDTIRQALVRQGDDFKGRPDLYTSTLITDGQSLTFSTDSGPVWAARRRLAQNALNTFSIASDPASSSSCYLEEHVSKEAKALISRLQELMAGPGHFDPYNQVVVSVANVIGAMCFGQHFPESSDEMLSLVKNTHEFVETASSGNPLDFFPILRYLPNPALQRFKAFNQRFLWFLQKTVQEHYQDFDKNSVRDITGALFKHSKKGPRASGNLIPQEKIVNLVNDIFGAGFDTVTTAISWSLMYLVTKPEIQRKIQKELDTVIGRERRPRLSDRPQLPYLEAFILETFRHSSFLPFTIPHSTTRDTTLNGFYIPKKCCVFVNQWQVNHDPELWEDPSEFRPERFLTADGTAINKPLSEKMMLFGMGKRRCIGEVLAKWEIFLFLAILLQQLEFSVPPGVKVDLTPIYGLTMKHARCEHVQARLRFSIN
Chain of Guanine nucleotide-binding protein G(i) subunit alpha-1 (Homo sapiens) (P63096 whole entry, looked up): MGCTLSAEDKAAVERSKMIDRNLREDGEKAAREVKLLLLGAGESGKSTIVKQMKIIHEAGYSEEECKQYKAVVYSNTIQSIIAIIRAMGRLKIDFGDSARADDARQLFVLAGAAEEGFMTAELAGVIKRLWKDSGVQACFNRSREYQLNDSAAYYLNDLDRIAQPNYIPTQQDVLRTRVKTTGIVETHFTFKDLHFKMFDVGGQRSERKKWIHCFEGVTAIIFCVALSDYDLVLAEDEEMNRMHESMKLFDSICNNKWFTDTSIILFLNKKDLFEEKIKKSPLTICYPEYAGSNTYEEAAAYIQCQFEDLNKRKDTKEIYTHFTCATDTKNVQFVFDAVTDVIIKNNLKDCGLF
Chain of Alpha-galactosidase A (Homo sapiens) (P06280 whole entry, looked up): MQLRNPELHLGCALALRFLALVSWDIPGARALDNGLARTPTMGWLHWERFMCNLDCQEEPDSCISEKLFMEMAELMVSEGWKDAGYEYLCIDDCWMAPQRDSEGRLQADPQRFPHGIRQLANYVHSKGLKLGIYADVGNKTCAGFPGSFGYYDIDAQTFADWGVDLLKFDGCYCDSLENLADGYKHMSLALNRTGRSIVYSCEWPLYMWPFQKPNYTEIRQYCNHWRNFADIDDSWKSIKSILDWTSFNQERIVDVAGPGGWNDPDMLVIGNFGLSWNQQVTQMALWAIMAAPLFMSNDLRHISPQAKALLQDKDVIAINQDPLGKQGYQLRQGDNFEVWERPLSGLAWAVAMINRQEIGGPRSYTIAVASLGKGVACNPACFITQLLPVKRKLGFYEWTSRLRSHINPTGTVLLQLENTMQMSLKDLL
Chain of Cytochrome P450 3A4 (Homo sapiens) (P08684 whole entry, looked up): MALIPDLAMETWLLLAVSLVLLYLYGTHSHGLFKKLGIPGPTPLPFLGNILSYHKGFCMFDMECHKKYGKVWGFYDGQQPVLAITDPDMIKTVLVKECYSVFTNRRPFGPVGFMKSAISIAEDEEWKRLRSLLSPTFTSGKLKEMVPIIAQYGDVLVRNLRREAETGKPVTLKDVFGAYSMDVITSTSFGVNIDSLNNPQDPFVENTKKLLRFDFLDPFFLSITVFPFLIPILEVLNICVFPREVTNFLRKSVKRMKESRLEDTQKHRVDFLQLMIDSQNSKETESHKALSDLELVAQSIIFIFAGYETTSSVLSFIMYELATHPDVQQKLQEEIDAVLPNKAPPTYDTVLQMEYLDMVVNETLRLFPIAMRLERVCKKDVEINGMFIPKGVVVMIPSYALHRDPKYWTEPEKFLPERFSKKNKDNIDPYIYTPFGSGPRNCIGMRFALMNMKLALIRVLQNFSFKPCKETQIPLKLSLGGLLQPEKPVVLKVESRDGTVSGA
Chain of Cytochrome P450 2C19 (Homo sapiens) (P33261 whole entry, looked up): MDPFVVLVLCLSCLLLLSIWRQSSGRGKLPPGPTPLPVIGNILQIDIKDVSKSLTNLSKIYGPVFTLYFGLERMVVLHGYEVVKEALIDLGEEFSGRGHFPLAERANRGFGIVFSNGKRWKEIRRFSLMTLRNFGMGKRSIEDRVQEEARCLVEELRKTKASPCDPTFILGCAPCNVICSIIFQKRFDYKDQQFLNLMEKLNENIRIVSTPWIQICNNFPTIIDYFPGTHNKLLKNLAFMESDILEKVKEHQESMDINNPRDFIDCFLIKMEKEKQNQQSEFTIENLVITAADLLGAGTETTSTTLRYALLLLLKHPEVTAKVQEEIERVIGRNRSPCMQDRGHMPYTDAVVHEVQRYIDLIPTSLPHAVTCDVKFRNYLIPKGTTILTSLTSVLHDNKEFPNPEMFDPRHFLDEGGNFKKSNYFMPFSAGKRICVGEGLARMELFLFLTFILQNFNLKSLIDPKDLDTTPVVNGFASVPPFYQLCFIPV
Chain of Pyruvate kinase PKM (Homo sapiens) (P14618 whole entry, looked up): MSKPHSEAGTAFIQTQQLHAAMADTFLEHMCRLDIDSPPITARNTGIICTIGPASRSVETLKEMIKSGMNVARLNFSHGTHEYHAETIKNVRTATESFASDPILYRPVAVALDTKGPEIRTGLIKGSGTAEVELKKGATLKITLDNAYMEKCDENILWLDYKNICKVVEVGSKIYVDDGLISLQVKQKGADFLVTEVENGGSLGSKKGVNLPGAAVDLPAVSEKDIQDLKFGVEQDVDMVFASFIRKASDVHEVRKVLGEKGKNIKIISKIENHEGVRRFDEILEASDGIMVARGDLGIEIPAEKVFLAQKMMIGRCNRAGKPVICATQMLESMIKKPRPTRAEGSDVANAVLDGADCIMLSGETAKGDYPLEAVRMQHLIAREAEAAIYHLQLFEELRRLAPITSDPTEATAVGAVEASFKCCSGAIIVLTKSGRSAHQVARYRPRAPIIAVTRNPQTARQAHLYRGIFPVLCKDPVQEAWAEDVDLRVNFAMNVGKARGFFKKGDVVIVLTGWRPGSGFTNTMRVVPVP
Chain of Pyruvate kinase (Leishmania mexicana) (Q27686 2-499 E452W): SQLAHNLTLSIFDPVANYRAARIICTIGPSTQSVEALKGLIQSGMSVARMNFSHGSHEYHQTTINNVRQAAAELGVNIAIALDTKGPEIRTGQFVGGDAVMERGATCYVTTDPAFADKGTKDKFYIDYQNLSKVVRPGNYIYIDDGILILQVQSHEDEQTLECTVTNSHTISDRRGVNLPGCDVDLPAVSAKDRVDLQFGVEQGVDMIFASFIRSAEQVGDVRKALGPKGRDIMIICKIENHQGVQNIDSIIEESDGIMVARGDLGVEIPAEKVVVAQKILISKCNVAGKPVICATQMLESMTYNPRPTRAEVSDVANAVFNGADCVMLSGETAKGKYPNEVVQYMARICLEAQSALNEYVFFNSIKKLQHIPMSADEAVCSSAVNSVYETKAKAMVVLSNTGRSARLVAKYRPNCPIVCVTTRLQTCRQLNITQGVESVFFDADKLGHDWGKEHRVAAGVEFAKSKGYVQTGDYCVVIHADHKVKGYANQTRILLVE

With `COc1ccc2c(c1)CN([C@H](C)[C@@H]1CC[C@@H]3[C@H]4CC[C@H]5C[C@@H](O)CC[C@@]5(C)[C@H]4CC[C@]31C)CO2`, the activity change, negative = inhibition is 23.1% [at 7.69 µM] in assay [1], -18% [at 2.29 µM] in [2] and -1.53% [at 11.4 µM] in [6]. Also, in [3], the activity, negative = inhibition was -2.48% [at 7.69 µM]. Also, the Potency is more than 46 µM in assay [4] and more than 9.22 µM in assay [5]. Further, the Potency entry in assay [7] was “inactive”.
Regarding `N=C1[C@@H](O)[C@]2(I)c3ccccc3N3C(=N)[C@H](O)[C@@H]4c5ccccc5N1[C@@H]4[C@@H]32`, the activity change, negative = inhibition in assay [1] was 9.35% [at 7.69 µM]; in [6], -25.9% [at 11.4 µM]. The Potency in assay [2] was 2.51 µM (active); in assay [4] it was more than 46 µM; in [5], more than 9.22 µM; in assay [8], 3.16 µM (active). In assay [7], the Potency result was “inactive”.
Take `Cc1ccc(N2C(=O)C3ON(c4ccccc4)C(c4ccncc4)C3C2=O)cc1` (stereo not drawn): the activity change, negative = inhibition in [1] was 5.13%; in assay [9], 9.45%. For the same molecule, the activity, negative = inhibition in assay [3] is -10.5%.
Take `Cc1ccc(-c2nn(C)c(=O)c3ccccc23)cc1CN1CCOCC1`: the activity change, negative = inhibition in assay [1] was 16.4%; in assay [9], -19.8%. The activity, negative = inhibition in assay [3] is -0.983%. In [4], the Potency was more than 20.6 µM.
For the molecule `CCCCCCCCCCCCCCCCCCNC(=O)OC[C@@H](COP(=O)([O-])OCC[n+]1ccsc1)OC`, the activity change, negative = inhibition in assay [1] is 1.14% [at 38 µM]. Besides, the Potency result in assay [2], in assay [6], in assay [7], in assay [11], in assay [12] and in assay [13] was “inactive” throughout. The activity, negative = inhibition in [3] is -15% [at 38 µM]. Besides, the Potency in [4] and in [5] was more than 46 µM each time. In addition, the result in [10], in assay [14], in assay [15] and in assay [16] was inactive.
For the molecule `CO[C@H]1C[C@@H]2CC[C@@H](C)[C@@](O)(O2)C(=O)C(=O)N2CCCC[C@H]2C(=O)O[C@H]([C@H](C)C[C@@H]2CC[C@@H](O)[C@H](OC)C2)CC(=O)[C@H](C)C=C(C)[C@@H](O)[C@@H](OC)C(=O)[C@H](C)C[C@H](C)C=CC=CC=C1C`, the activity change, negative = inhibition in assay [1] was 6.13%; in assay [9] it was 24.7%. The activity, negative = inhibition in assay [3] was -28.8%.
Take `Cc1nn(CC(=O)NCCN2CCOCC2)c(=O)c2ccccc12`: the activity change, negative = inhibition in [1] was 5.98%; in assay [9], 20%. The activity, negative = inhibition in [3] was 8.76%. For the same molecule, the Potency in [4] is more than 20.6 µM.
In the case of `COCCNc1nc(-c2ccc(N(C)C)cc2)nc2ccccc12`, in [1], the activity change, negative = inhibition is 26.5% [at 7.69 µM]. The Potency was 0.631 µM (active) in assay [2], more than 46 µM in assay [4] and more than 46 µM in assay [5]. Also, the activity, negative = inhibition in assay [3] is 4.49% [at 7.69 µM]. Besides, the Potency entry in assay [6], in assay [7] and in [17] was “inactive” throughout.
Consider `CC(=O)O[C@]12CC[N@+]3(C)CCCC[C@@H]3[C-]1Nc1ccccc12`, for which the activity change, negative = inhibition was 2.61% [at 7.69 µM] in [1], -11% [at 11.4 µM] in assay [2] and 4.94% [at 11.4 µM] in assay [6]. Besides, the activity, negative = inhibition in [3] was 1.87% [at 7.69 µM]. The Potency in assay [4] was more than 46 µM; in assay [5], more than 9.22 µM. In addition, the Potency entry in assay [7] is “inactive”. The activation in assay [18] is 4.44%.
